HIF act = HIF pathway transcriptional activators, primary screen, cell-based, U2OS HRE-luciferase, luminescence. 300,000 tested, 0.32% active. U2OS HRE-luciferase reporter; normalized: DMSO 0%, desferrioxamine 100%. activation, % at 7.5 µM (by protocol). AID 1910, 2009;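 active means mean activation of at least 10% of the iron chelator positive control signal, with at least half of replicates also reaching 10%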
Calb FLC = C. albicans growth inhibition with fluconazole, primary screen, CaCi-2 strain, Alamar Blue fluorescence | growth inhibition, % (concentration not given with the values) | 300,000 tested, 0.57% active | AID 1979, 2009 | C. albicans CaCi-2 (fluconazole-resistant clinical isolate) + fluconazole, 48 h;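 active means growth inhibition above about 58% in most replicates, limit read from the data, passing the limit was not always enough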;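 further: all wells also contain fluconazole at 8 µg/ml as a sub-toxic cotreatment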
TNF necrop inh = inhibitors of TNF-alpha triggered necroptosis, primary screen, cell-based, Jurkat FADD-/-, single concentration; Jurkat FADD-/- TNF necroptosis rescue, ATP luminescence, 24 h; 0 = TNF only, 100 = no-TNF cells; activation (protection from cell death), % at 10 µM; 220,000 tested, 0.068% active; AID 463075, 2010;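 active means activation, meaning protection from cell death, of at least 50% relative to plate controls; inactive means activation below 50%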;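 further: necroptosis triggered by 40 ng/mL TNF-alpha added together with compound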
L929 necroptosis = inhibitors of zVAD-triggered necroptosis, primary screen, L929 cells | L929 zVAD necroptosis rescue, ATP luminescence, 24 h; with zVAD 60 µM | viability rescue, % at 10 µM | 220,000 tested, 0.38% active | AID 1377, 2008;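 active means activation, scaled between plate controls, above about 75%, limit read from the data; inactive means activation under that limit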
A number is an active result; . = inactive; / = no result shown. Shown are actives, neighbours in structure and some others; about 1.1% of the full set was active somewhere.

SMILES	HIF act	Calb FLC	TNF necrop inh	L929 necroptosis
O=c1c2ccccc2nc(-c2ccc(Cl)cc2Cl)n1O	.	83.8	.	.
O=C(CS(=O)(=O)c1ccccc1)Nc1ncc([N+](=O)[O-])s1	.	.	/	/
CSc1ccc(S(=O)(=O)N2c3ccccc3CC2C)cc1 (centres undefined)	.	.	/	/
Cc1ccc(S(=O)(=O)N(C)C)cc1NC(=S)N(C)C1CCN(C)CC1	.	.	/	/
CC(=O)c1c(C)nc(-c2cccc([N+](=O)[O-])c2)n1O	.	75.9	.	.
COc1cccc(/C=N/Nc2cc(Cl)nc(C)n2)c1O	.	.	.	.
FC(F)(F)c1cnc(N2CCN(C(=S)NCc3ccccc3)CC2)c(Cl)c1	44.5	.	.	.
CCOC(=O)c1c(NC(=S)NCC2CCCO2)sc(C)c1C (centres undefined)	.	85.0	.	.
COc1ccc(C(=O)N2CCN(C(=O)Cc3ccccc3)CC2)cc1	.	.	.	.
CC(C)c1ccc(N(C(=O)c2snc(C(N)=O)c2N)C(C(=O)NC2CCCC2)c2ccncc2)cc1 (centres undefined)	44.1	.	/	/
COc1cc([N+](=O)[O-])cc(/C=N/NC(=O)c2cc(C)nc3ccccc23)c1O	.	.	.	.
CC(Sc1nc(N)cc(=O)[nH]1)C(=O)Nc1sc2c(c1C#N)CCCC2 (centres undefined)	.	.	.	.
N#CC1CC(c2ccccc2)=NN1c1ccccc1[N+](=O)[O-] (centres undefined)	.	84.9	.	.
O=C(Nc1ccc(N2CCCC2)cc1)c1cccc(Cl)c1Cl	.	.	/	/
O=S(=O)(O)c1cccc2c(N=Nc3ccc(O)c4ncccc34)cccc12	.	84.0	/	/
CCOc1cc(/C=C2\C(=O)NN(c3ccccc3)C2=O)cc([N+](=O)[O-])c1O	.	94.7	.	.
CC(=O)c1ccc(-c2nnc(CCC(=O)N3CCCC(C(=O)CC(C)C)C3)o2)s1 (centres undefined)	.	.	/	/
Cc1ccc(/C=[N+](\[O-])c2ccc(N(C)C)cc2)c2nsnc12	.	97	.	.
Cc1noc(/C=C/N(C)C)c1S(=O)(=O)N1CCC(C(=O)NC(C)(C)C)CC1	.	.	/	/
CCN(CC)c1ccc(/C=N/NC(=O)c2ccco2)c(O)c1	78.3	88.9	.	.
c1ccc(CNc2c3ccccc3nc3ccccc23)cc1	19.8	.	/	/
COc1cccc(N=Nc2ccc(O)c3ncccc23)c1	.	101.2	/	/
CC(=N)c1c(O)c2ccccc2oc1=O	.	.	.	.
O=C(/C=C/c1cccc(Cl)c1)c1nc2ccccc2[nH]1	.	99	.	.
C/C(=N\NC(=O)CSCc1ccccc1Cl)c1cc(O)ccc1O	.	95.0	.	.
SMILES	HIF act	Calb FLC	TNF necrop inh	L929 necroptosis
CCCCCN(C(=O)CSc1n[nH]c(-c2ccc(C)cc2)n1)c1c(N)n(CCCC)c(=O)[nH]c1=O	.	.	/	/
Cc1ccc(CC(=O)Nc2ncc([N+](=O)[O-])s2)cc1	.	82.3	77.4	.
Cc1ccc(CN2CCN(/N=C/c3ccc(Cl)c([N+](=O)[O-])c3)CC2)cc1	.	.	.	.
Cc1nc2ccccn2c1C(=O)N/N=C/c1ccc([N+](=O)[O-])o1	.	100	.	.
Cc1ccc(C(O)Cn2nc(C)cc2C)cc1 (centres undefined)	.	.	/	/
CC(C)Cc1nc2sc3c(c2c(=O)n1N)CC(C)(C)OC3	.	.	.	.
Cc1ccc(C(OCC(O)CNCc2ccc(F)cc2)c2ccccc2)cc1 (centres undefined)	.	.	/	/
O=C1c2ccccc2NC(c2cnc3ccccc3n2)N1O (centres undefined)	.	104.2	.	.
CC(C)(C)C(=O)NN=C1CCC(c2ccccc2)CC1 (centres undefined)	.	.	/	/
Cc1nc2ccccn2c1C(=O)N/N=C/c1ccc([N+](=O)[O-])cc1	.	.	.	.
O=C(CNC(=O)c1[nH]cnc1C(=O)NC(c1ccccc1)c1ccccc1)OCc1ccccc1	.	.	/	/
CCN(CC)c1ccc(/C=N/NC(=O)c2ccco2)cc1	.	.	.	.
COCCNC(=O)c1sc2nc(-c3ccccc3)cn2c1C	71	.	.	.
O=C(CCCOc1ccc(Cl)cc1Cl)N/N=C/c1ccccc1O	11.3	.	.	.
CCNC(=O)COc1cccc(C(=O)NCc2ccccc2)c1	75.4	.	.	.
O=C(NC1CCCCC1)C(c1ccc2ncccc2c1)N(Cc1ccc(F)cc1)C(=O)c1ccc2c(c1)OCCO2 (centres undefined)	/	86.5	.	.
CCOc1ccc(CCNC(=O)CSC(=S)N2CCCC2)cc1OCC	.	.	/	/
CCN1CCN(Cc2ccc(NC(=O)c3cc(NC(=O)c4cncc(-c5ccc(C#N)cc5)c4)cc(OC)c3)cc2C(F)(F)F)CC1	.	.	.	80
CC(=O)Nc1nc(NC(=O)/C=C/c2ccccc2)n(-c2ccccc2)n1	10.4	.	.	.
O=C(c1ccco1)N1CCN(Cc2cn[nH]c2-c2cccc3ccccc23)CC1	.	.	.	.
COc1ccc(CCC(=O)N2CC(C)OC(C)C2)cc1 (centres undefined)	.	89.4	.	.
Oc1c(C(Nc2ccccn2)c2ccccn2)ccc2cccnc12 (centres undefined)	13.9	.	.	.
CCCCCCCCCCn1c2c(c(=N)c3c1CCC3)CCC2	.	107	.	.
Cc1ccc(C(=O)c2nccn2C)cc1C	.	.	/	/
CCOC(=O)c1ccccc1NC(=O)COC(=O)C1CC(=O)N(CCc2ccccc2)C1 (centres undefined)	.	.	/	/
SMILES	HIF act	Calb FLC	TNF necrop inh	L929 necroptosis
CC(C)CC(=O)NC(=S)NNC(=O)c1ccc(NC(=O)C2CCCCC2)cc1	.	75.5	.	.
CC(C)(C)C1CCC(OC(=O)C[N+]2(C)CCCCC2)CC1 (centres undefined)	.	78.8	.	.
CCOC(=O)c1ccc(S(=O)(=O)NNC(=O)COc2ccccc2C)cc1	999	.	.	.
O=c1c2ccc(Cl)cc2nc(-c2cccc(C(F)(F)F)c2)n1O	.	78.9	.	.
C[C@H]1CCC[C@@]2(O[C@@H](CCO)C[C@@H](O)[C@@H]2O)O1	.	.	.	.
Cc1ccc(Cn2c(N3CCN(CCO)CC3)nc3c2c(=O)n(C)c(=O)n3C)cc1	.	.	/	/
COc1cccc(/C=N/Nc2ncnc3c2ncn3Cc2ccccc2)c1O	68	.	.	.
Cc1ccc(-n2cc(CCCCCCCCC(=O)O)nn2)cc1	.	.	/	/
O=C1/C(=C/c2ccc(O)c(O)c2)Oc2cc(O)ccc21	/	/	.	.

High-throughput results deposited in PubChem by several laboratories.
